Reference: PubChem BioAssay (NCATS)
Activity calls are given as the source filed them. Calls come from the whole dose curve.

Experiment: qHTS drug screen for cell cycle checkpoint inhibitors in PARPi-resistant BRCA-mutant ovarian cancer cell lines. (AID 1963452)
Details: PEO1/OlaR viability, CellTiter-Glo luminescence, 96 h; for Z-AUC: stronger effect = lower value
Outline: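 PEO1, PEO4 and PEO1/OlaR ovarian cancer cells, 600 per well, exposed 96 h at 37C to a dilution series. Viability read by CellTiter-Glo luminescence, normalized to DMSO and empty wells; activity summarized as Z-AUC.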

[1] = measured here: PEO1 parental Z-AUC
Potency is the fitted concentration of half-maximal effect.

| Compound | Z-AUC | Z-AUC [1] | Z-AUC (measured here: PEO4 Z-AUC) | Potency |
| --- | --- | --- | --- | --- |
| CC(C)NC(=O)N1CC[C@H](N=C2Nc3cc(F)ccc3N(CC(F)F)c3ccc(Cl)cc32)C1 | -0.974 (inactive) | -0.755 | -0.602 | – |
| COCCNCc1ccc(-c2cc3nccc(Oc4ccc(NC(=O)C5(C(=O)Nc6ccc(F)cc6)CC5)cc4F)c3s2)nc1 | -0.956 (inactive) | -0.642 | -0.561 | – |
| C[C@H](CN(C)C)Oc1nc(Nc2cc3cccc(Cl)c3cn2)cnc1C#N | -0.234 (inactive) | 0.15 | -0.249 | – |
| CCCC1(CCC)CCC2(CCN(CCCN(CC)CC)C2)CC1 | – | -2.03 | -1.83 | 3.89 µM (active) |
| O=C1NC(=O)C(c2cnc3ccccn23)=C1c1cn2c3c(cc(F)cc13)CN(C(=O)N1CCCCC1)CC2 | – | -1.85 | -1.33 | 0.174 µM (active) |
| CCNC1(C(N)=O)CCN(c2ncnc3c2nc(-c2ccccc2Cl)n3-c2ccc(Cl)cc2)CC1 | 0.84 (inactive) | 0.367 | 0.247 | – |
| CCc1cc(C(N)=O)ccc1-n1nc(C(C)C)c2c(-n3cnc(-c4cnn(C)c4)c3)ccnc21 | -0.734 (inactive) | -1.82 | -1.2 | – |
| CS(=O)(=O)Nc1cc2occ(NC=O)c(=O)c2cc1Oc1ccccc1 | 0.738 (inactive) | 0.631 | 0.731 | – |
| CC(/C=C/C(=O)NO)=C\[C@@H](C)C(=O)c1ccc(N(C)C)cc1 | -0.778 (inactive) | -0.861 | -1.61 | – |
| O=C(NC[C@H](O)CN1CCc2ccccc2C1)c1ccnc(NC2CCC2)c1 | -0.571 (inactive) | -0.416 | -0.212 | – |
| Fc1ccc(-c2nc(-c3ccccc3F)[nH]c2-c2ccncc2)cc1 | 0.595 (inactive) | -0.0932 | 0.278 | – |
| O=C(Nc1ccc2[nH]nc(-c3ccncc3)c2c1)[C@@H]1CCN(CC(=O)N2CCN(c3ccc(-c4ncccn4)cc3)CC2)C1 | -0.198 (inactive) | -1.04 | -0.706 | – |
| Cn1cc(-c2ccc3c(c2)CCN3C(=O)Cc2cccc(C(F)(F)F)c2)c2c(N)ncnc21 | -1.17 (inactive) | -0.267 | -1.2 | – |
| CC[C@@H](C)Nc1cc(C(=O)NC2CC3CC[C@@H](C2)N3c2ccc(C(=O)C3CC3)cn2)c(C)cc1C(N)=O (some centres undefined) | – | -1.88 | -1.25 | 0.219 µM (active) |
| O=C(c1c(F)ccc(NS(=O)(=O)N2CC[C@@H](F)C2)c1F)c1c[nH]c2ncc(-c3cnc(C4CC4)nc3)cc12 | -0.0874 (inactive) | 0.401 | 0.486 | – |
| C[C@@H](Nc1ncnc2[nH]c(-c3ccc(O)cc3)cc12)c1ccccc1 | 0.00552 (inactive) | 0.314 | 0.296 | – |
| CCCC(CCC)C(=O)Nc1ccn([C@@H]2O[C@H](CO)[C@@H](O)C2(F)F)c(=O)n1 | -1.13 (inactive) | -1.5 | -0.847 | – |
| CC(C)C[C@H](CO)Nc1nc(S[C@@H](C)c2ccccc2)nc2nc(N)sc12 | -0.387 (inactive) | -0.481 | -0.0726 | – |
| COc1cc2ncnc(Nc3ccc(O)c(Br)c3)c2cc1OC | -0.393 (inactive) | 0.024 | -0.318 | – |
| O=C(NCC(=O)N1CCCC1)Nc1ccc2cnccc2c1 | -0.618 (inactive) | -0.349 | -1.01 | – |
| CCCCOC(=O)NS(=O)(=O)c1sc(CC(C)C)cc1-c1ccc(Cn2ccnc2)cc1 | 0.282 (inactive) | 0.365 | 0.449 | – |

| Compound | Z-AUC | Z-AUC [1] | Z-AUC (measured here: PEO4 Z-AUC) | Potency |
| --- | --- | --- | --- | --- |
| CC#C[C@@H](CC(=O)O)c1ccc(OCc2cccc(-c3ccc(C(F)(F)F)cc3)c2)cc1 | 0.0821 (inactive) | 0.579 | 0.882 | – |
| CN1C(=O)c2sccc2N(C)c2nc(Nc3ccc(S(N)(=O)=O)cc3)ncc21 | -1.71 (inactive) | -0.96 | -1.18 | – |
| O=C(Nc1ccnc(NC(=O)C2CC2)c1)c1c(Cl)cccc1Cl | -1.13 (inactive) | -0.966 | -0.923 | – |
| COc1ccc(CNc2nc(N(CCO)CCO)nc3c2ncn3C(C)C)cc1 | -0.772 (inactive) | -0.866 | -0.51 | – |
| CCOc1cc(C(C)(C)C)ccc1C1=N[C@@](C)(c2ccc(Cl)cc2)[C@@](C)(c2ccc(Cl)cc2)N1C(=O)N1CCN(CC(=O)N2CCOCC2)CC1 | -0.291 (inactive) | 0.35 | 0.188 | – |
| Cc1nc2ccc(-n3ncc(C(=O)c4cc5ccccc5[nH]4)c3N)cc2[nH]1 | -0.798 (inactive) | -1.1 | -0.294 | – |
| COc1cc(N2CCC(N3CCN(C)CC3)CC2)ccc1Nc1ncc(Cl)c(Nc2ccccc2P(C)(C)=O)n1 | – | -1.53 | -1.55 | 0.549 µM (active) |
| O=C(Nc1cccnc1)c1cc(-c2ccnc(F)c2)ccc1OCc1ccccc1 | -0.389 (inactive) | -0.74 | -0.497 | – |
| CC(C)NC(=O)COc1cccc(-c2nc(Nc3ccc4[nH]ncc4c3)c3ccccc3n2)c1 | – | -1.21 | -1.12 | 4.36 µM (active) |
| Cc1cc(C(=O)Nc2cc(Nc3ccc4c(/C=C/c5ccccn5)n[nH]c4c3)ccc2F)n(C)n1 | -1.04 (inactive) | -0.196 | -0.912 | – |
| C[C@@H]1CN(CC(=O)N2CC(C)(C)c3ncc(Cc4ccc(F)cc4)cc32)[C@@H](CN2CCOC[C@H]2C)CN1 | 1.68 (inactive) | 0.908 | 0.0229 | – |
| FC(F)(F)c1ccc(/C=C/c2nc(COc3ccc(CCCCn4ccnn4)cc3)co2)cc1 | – | -3.45 | -2.45 | 0.195 µM (active) |
| COc1cc2c(cc1OCCCN1CCCC1)N=C(N)C21CCC1 | -0.834 (inactive) | -0.0136 | -0.411 | – |
| COc1ccc(-c2c(C)nn3c(NCCN4CCOCC4)cc(C)nc23)cc1OC | 0.717 (inactive) | 0.787 | 0.395 | – |
| CCC(CC)C(c1ccc(Nc2nc3ccccc3s2)cc1)n1cncn1 (centres undefined) | 0.298 (inactive) | 0.98 | 0.959 | – |
| O=C1Nc2nc(-c3c(O)cccc3OCC3CC3)cc([C@@H]3CCCNC3)c2CO1 | 0.934 (inactive) | 0.63 | 0.451 | – |
| Cc1cccc(CC(=O)N2CCc3c2ccc(-c2cn(C)c4ncnc(N)c24)c3F)n1 | -0.652 (inactive) | -1.04 | -0.572 | – |
| COc1ccc(Cl)c(Nc2ncnc3cc(OCC4CCN(C)CC4)c(OC)cc23)c1 | -1.39 (inactive) | -0.765 | -1.02 | – |
| CCCc1cc(C)[nH]c(=O)c1CNC(=O)c1cc(-c2ccc(N3CCN(C(C)C)CC3)nc2)cc2c1cnn2C(C)C | 0.233 (inactive) | 0.123 | 0.0189 | – |
| O=C(NCCCNC(=O)c1ccc[nH]c1=O)c1cc(-c2ccccc2)on1 | 0.194 (inactive) | 0.0234 | -0.178 | – |
| COc1ccc2nc3n[nH]c(C)c3c(NCCOCCO)c2c1 | -0.331 (inactive) | 0.387 | 0.00576 | – |

| Compound | Z-AUC | Z-AUC [1] | Z-AUC (measured here: PEO4 Z-AUC) | Potency |
| --- | --- | --- | --- | --- |
| FC(F)(F)c1ccc(CNc2ccc(Cc3c[nH]c4ncc(Cl)cc34)cn2)cn1 | 1.12 (inactive) | 1.06 | 1.21 | – |
| CCNC(=O)C#Cc1ccc2c(C(=Nc3ccc(CN(C)C)cc3)c3ccccc3)c(O)[nH]c2c1 | – | -2.66 | -2.58 | 0.535 µM (active) |
| O=c1[nH]c([C@@H]2CCCN2)nc2c1oc1ccc(Cl)cc12 | 0.967 (inactive) | 1.19 | 1.1 | – |
| Cc1cnc(-c2ccccc2C(C)C)nc1NCc1ccc(-n2ccnn2)cc1 | 1.08 (inactive) | 1.04 | 1.31 | – |
| CCOC(=O)[C@@]1(CCCCCCOc2ccc(Cl)cc2)CO1 | 1.19 (inactive) | 1.19 | 1.21 | – |
| CS(=O)(=O)c1ccc(Oc2cc(F)cc(C#N)c2)c2c1[C@H](O)C(F)(F)C2 | 1.42 (inactive) | 1.01 | 0.7 | – |
| C1=C/COCc2cc(ccc2OCCN2CCCC2)Nc2nccc(n2)-c2cccc(c2)COC/1 | -1.05 (inactive) | -1.19 | -0.941 | – |
| CN(C)N(C)C(=O)[C@@]1(Cc2ccccc2)CCCN(C(=O)[C@@H](Cc2c[nH]c3ccccc23)NC(=O)C(C)(C)N)C1 | -0.303 (inactive) | -0.129 | 0.0758 | – |
| COc1cc(N2CCC(N)CC2)ccc1Nc1ncc(Cl)c(-c2c[nH]c3ccccc23)n1 | -1.17 (inactive) | -1.5 | -2.07 | – |
| COc1c(C)cc(NC(=O)c2nn(Cc3ccc(F)cc3)c3c2CN(C(=O)c2ccc[nH]2)C[C@]3(C)C(N)=O)cc1C | -0.421 (inactive) | -0.262 | -0.568 | – |
| Cc1cccc(-c2[nH]ncc2-c2ccc(F)c(-c3cnn(CCO)c3)c2)n1 | 0.705 (inactive) | 0.508 | 1.13 | – |
| Cc1nc(-c2cn3c(n2)-c2ccc(-c4cnn(C(C)(C)C(N)=O)c4)cc2OCC3)n(C(C)C)n1 | -1.26 (inactive) | -0.764 | -0.716 | – |
| C=CC(=O)Nc1cccc(Nc2nc(Nc3ccc(OCCOC)cc3)ncc2F)c1 | -0.82 (inactive) | -1.21 | -1.08 | – |
| C=CC(=O)N1CCC(Oc2cc3c(Nc4ccc(Cl)c(Cl)c4F)ncnc3cc2OC)CC1 | -0.983 (inactive) | -1.08 | -0.834 | – |
| Cc1[nH]c(/C=C2\C(=O)Nc3ccc(S(=O)(=O)N(C)c4cccc(Cl)c4)cc32)c(C)c1C(=O)N1CCN(C)CC1 | 1.27 (inactive) | 1.2 | 1.26 | – |
| CC(C)(C)Sc1c(CC(C)(C)C(=O)O)n(Cc2ccc(Cl)cc2)c2ccc(OCc3ccc4ccccc4n3)cc12 | 1.37 (inactive) | 0.865 | 0.962 | – |
| c1cc(-c2cnn3cc(-c4ccc(N5CCNCC5)cc4)cnc23)c2cccnc2c1 | -1.26 (inactive) | -1.26 | -1.83 | – |
| Cn1ncc(Cl)c1-c1cc(C(=O)N[C@H](CN)Cc2cccc(F)c2)sc1Cl | 0.3 (inactive) | 0.0445 | 0.251 | – |
| COC1CCN(C(=O)c2cc(Cc3n[nH]c(=O)c4ccccc34)ccc2F)CC1 | 0.585 (inactive) | -0.393 | 0.328 | – |
| COc1cccc(OCCCN)c1-c1cc(Nc2cnc(C#N)cn2)n[nH]1 | – | -2.4 | -2.98 | 0.0049 µM (active) |
| C=CC(=O)Nc1ccc2ncnc(Nc3cccc(Br)c3)c2c1 | -0.896 (inactive) | -1.05 | -0.968 | – |
